About 79,000 compounds went through this panel and 15% of them were active in at least one assay; those are over-represented in the sample as a whole. A number with no mark means an inactive call. The source made the active and inactive calls. Rule as the data show it: active = growth inhibition above about 70%; inactive = the rest.
Legend:
[1] = NCI Yeast Anticancer Drug Screen. Data for the rad50 strain (AID 155);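 also: 0% = growth of vehicle-only cultures of the same strain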; settings: S. cerevisiae rad50 strain growth inhibition, hits give high values
Method in brief: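 DNA repair mutant yeast, compound exposure, growth read-out; inhibition is taken relative to vehicle.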

[2] = NCI Yeast Anticancer Drug Screen. Data for the mec2-1 strain (AID 157); settings: S. cerevisiae mec2-1 strain, hits give high values
Method in brief: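 Strain: mec2-1 (DNA repair/cell cycle alteration). Compound exposure, then growth measured; inhibition expressed relative to vehicle.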

[3] = NCI Yeast Anticancer Drug Screen. Data for the sgs1 mgt1 strain (AID 161);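 also: 0% = growth of cultures given vehicle only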; settings: S. cerevisiae sgs1 mgt1 strain, hits give high values
Method in brief: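 Test agents were incubated with a DNA-repair-mutant yeast strain. Growth was then read and compared against vehicle-treated controls.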

[4] = NCI Yeast Anticancer Drug Screen. Data for the cln2 rad14 strain (AID 165);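 also: 0% = growth equal to vehicle treated cultures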; settings: S. cerevisiae cln2 rad14 strain, hits give high values
Method in brief: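 Compounds are applied to the cln2 rad14 yeast strain, and growth is then compared with that of vehicle-treated cultures to give inhibition.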

[5] = NCI Yeast Anticancer Drug Screen. Data for the bub3 strain (AID 167); settings: S. cerevisiae bub3 mutant strain, hits give high values
Method in brief: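 In this screen, a yeast mutant lacking normal mitotic checkpoint function is challenged with compound. Relative growth versus vehicle gives the inhibition value.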

[6] = NCI Yeast Anticancer Drug Screen. Data for the mlh1 rad18 strain (AID 175); settings: S. cerevisiae mlh1 rad18 strain growth inhibition, hits give high values
Method in brief: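 Read-out is yeast growth inhibition, calculated against vehicle-only controls. The compound was applied to a strain engineered with DNA damage repair alterations.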

[7] = at 5.0 µM (retest, dose inferred, filed as 0.5)
[8] = at 50.0 µM (retest, dose inferred, filed as 5.0)

Compound | growth inhibition [1, 7] | growth inhibition [1, 8] | growth inhibition ([1]; at 50.0 µM) | growth inhibition [2, 7] | growth inhibition [2, 8] | growth inhibition ([2]; at 50.0 µM) | growth inhibition [3, 7] | growth inhibition [3, 8] | growth inhibition ([3]; at 50.0 µM) | growth inhibition [4, 7] | growth inhibition [4, 8] | growth inhibition ([4]; at 50.0 µM) | growth inhibition [5, 7] | growth inhibition [5, 8] | growth inhibition ([5]; at 50.0 µM) | growth inhibition [6, 7] | growth inhibition [6, 8] | growth inhibition ([6]; at 50.0 µM)
C1=C([P+](c2ccccc2)(c2ccccc2)c2ccccc2)CCCC1 | 22% | 93% (active) | 89.8% (active) | -2% | 91% (active) | 92.2% (active) | 13% | 84% (active) | 88.5% (active) | 24% | 90% (active) | 86.5% (active) | -8% | 92% (active) | 87.5% (active) | 14% | 91% (active) | 91.9% (active)
O=C1/C(=C/c2cccc([N+](=O)[O-])c2)CCCc2ccccc21 | 4% | 92% (active) | 73.5% (active) | 7% | 94% (active) | 68.8% | 13% | 94% (active) | 83.2% (active) | -5% | 91% (active) | 70.7% (active) | 20% | 94% (active) | 84.8% (active) | 9% | 93% (active) | 75.9% (active)
C=C1C(=O)C23CC[C@H]4C(C)(CCC[C@]4(C)C(=O)O)[C@@H]2CCC1C3 (stereo not given in full) | 94% (active) | 99% (active) | 90.5% (active) | 96% (active) | 99% (active) | 93.7% (active) | 93% (active) | 99% (active) | 93% (active) | 72% (active) | 99% (active) | 88.3% (active) | 95% (active) | 99% (active) | 92% (active) | 97% (active) | 99% (active) | 92.7% (active)
Cc1cc2nc3n(c2cc1C)C(c1c(F)cccc1F)SC3 (stereo not given) | 25% | 24% | -6.85% | 16% | 12% | -14.7% | 27% | 24% | 9.1% | 12% | 23% | -6.1% | 26% | 25% | 30.5% | 26% | 22% | -0.35%
Oc1c(C(Nc2ccccn2)c2ccccc2)ccc2cccnc12 (stereo not given) | 8% | 97% (active) | 94.6% (active) | 19% | 97% (active) | 94.3% (active) | -4% | 96% (active) | 95.5% (active) | -11% | 94% (active) | 93% (active) | -9% | 97% (active) | 94.4% (active) | 7% | 96% (active) | 94.5% (active)
CN(c1ccccc1)c1c2c(oc(=O)c1Cl)-c1ccccc1SC2 | 16% | 45% | 86% (active) | 12% | 8% | 46.2% | 13% | 40% | 62.4% | 7% | 32% | 10.9% | 0% | 85% (active) | 93.5% (active) | 7% | 96% (active) | 55%
COc1ccc2c(c1)CC[C@@H]1[C@@H]2CC[C@]2(C)/C(=N/OCCN3CCCC3)CC[C@@H]12 | 95% (active) | 99% (active) | 89.5% (active) | 38% | 99% (active) | 91.8% (active) | 24% | 96% (active) | 92.1% (active) | 46% | 98% (active) | 89.7% (active) | 49% | 97% (active) | 91.1% (active) | 39% | 99% (active) | 91.1% (active)
O=[N+]([O-])c1ccc(SC(=S)N2CCCCC2)c([N+](=O)[O-])c1 | 21% | 98% (active) | 98.4% (active) | 16% | 98% (active) | 99% (active) | 15% | 99% (active) | 99.2% (active) | 0% | 92% (active) | 98.4% (active) | 10% | 98% (active) | 98.8% (active) | 21% | 98% (active) | 98.9% (active)
CN(C)c1ccc(/C=C(/C#N)c2ccc(Cl)cc2)cc1 | -16% | -18% | 3.45% | 0% | 8% | 13.2% | 3% | 15% | -10.3% | 27% | -6% | 64.4% | 6% | -25% | 7% | -17% | -18% | 5.5%
Cc1ccsc1/C=N/Nc1cc(C)c2cccc(C)c2n1 | 1% | 47% | 48.5% | -23% | 21% | 30.3% | -11% | 24% | 48.4% | 4% | 38% | 33.8% | -12% | 63% | 15.4% | -8% | 57% | 63.2%
